Data from PubChem BioAssay AID588849 (Broad Institute, 2011).
Results with a measured potency or affinity are listed apart. Activity calls are given as the source filed them. No rule for the calls is given here.

What follows are molecules tested against CAAX prenyl protease 2 (Homo sapiens) (UniProt Q9Y256) (assay: inhibition of Ras-converting CAAX protease Rce1 – biochemical, yeast membranes, quenched-peptide fluorescence, cherry-pick, dose response (AID 588849)). Conditions: yeast membrane fractions expressing human Rce1, quenched-peptide fluorescence, 4 h; series mostly up to 10 µM.
Sequence of CAAX prenyl protease 2 (Homo sapiens) (Q9Y256 whole entry, looked up): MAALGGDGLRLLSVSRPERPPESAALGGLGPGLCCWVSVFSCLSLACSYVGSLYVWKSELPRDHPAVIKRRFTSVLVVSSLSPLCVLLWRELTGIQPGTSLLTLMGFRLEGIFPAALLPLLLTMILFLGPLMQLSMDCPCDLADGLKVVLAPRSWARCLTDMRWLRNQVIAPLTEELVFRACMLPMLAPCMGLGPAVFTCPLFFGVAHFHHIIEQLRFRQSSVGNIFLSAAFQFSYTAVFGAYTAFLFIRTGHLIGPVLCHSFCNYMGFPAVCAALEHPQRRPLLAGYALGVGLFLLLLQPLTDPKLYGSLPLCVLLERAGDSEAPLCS

outcome, inactive:
Cc1ccc(OCCn2c3ccccc3n3nc(C)c(=O)nc23)cc1
CCOC(=O)c1cc2c(=O)n3cccc(C)c3nc2n(CC(C)C)c1=NC(=O)c1ccco1
Cc1ccc(C(=O)c2c3ccccc3[n+]([O-])n2CCO)cc1
O=C(CN1C(=O)/C(=C\c2cccc(Br)c2)Oc2ccccc21)NCC1CCCO1 (stereo not drawn)
CCN1CCN(CC(O)COc2ccc3c(C)cc(=O)oc3c2)CC1 (stereo not drawn)
O=C(O)CCc1nc2cc(C(F)(F)F)ccc2n(Cc2ccccc2)c1=O
Cc1ccc(N=Cc2c(O)n(C)c(=O)n(C)c2=O)nc1
COc1cccc2c(=O)c(C(=O)O)c[nH]c12
Cc1cc(N2CCOCC2)n2cc(-c3ccccc3)nc2n1
CCCOc1ccc(-c2c(C(=O)N/N=C/c3cccs3)nnn2-c2nonc2N)cc1
CCS(=O)(=O)Nc1c(C(=O)O)[nH]c2ccccc12
COc1ccc(NS(=O)(=O)c2c(C)cc(C)cc2C)cc1
O=C(NCC1CC1)c1ccc(Nc2nc3ccc(Br)cc3[nH]2)cc1
O=C(COc1ccc2ccc(=O)oc2c1)NCCc1c[nH]c2ccc(F)cc12
Cc1cc2nn(-c3cccc4ccccc34)nc2cc1NC(=O)c1cccs1
COc1cccc(C2CC(c3cccs3)=NN2C(=O)CSc2nc3c(cnn3-c3ccc(F)cc3)c(=O)[nH]2)c1OC (stereo not drawn)
COc1c2ccoc2nc2c(OC)cccc12
CCN(Cc1ccccc1)S(=O)(=O)c1ccc(C(=O)N(CCCN(C)C)c2nc3cc(C)cc(C)c3s2)cc1
CC(C)C(=O)Nc1cccc(NC(=S)NC(=O)C(c2ccccc2)c2ccccc2)c1
CCOC(=O)c1nnn2c1nc(N1CCOCC1)c1ccccc12
N/C(Cc1ccc([N+](=O)[O-])cc1)=N\OC(=O)c1ccc2ccccc2c1
COc1ccc(S(=O)(=O)NCC2CCCO2)cc1NC(=O)c1ccccc1F (stereo not drawn)
c1ccc(-n2cnnc2SCc2cn3cccnc3n2)cc1
CCOC(=O)C1CCCN(C(=O)CCn2nnnc2CN2CCOCC2)C1 (stereo not drawn)
C#CCNC(=O)C1=C[C@@H](C2CCCCC2)C[C@@H](OCc2ccc(CO)cc2)O1
CCCOc1ccccc1C(=O)NCCCC(=O)O
Cc1ccc(-c2nc(Nc3ccc(N4CCOCC4)cc3)c3ccccc3n2)cc1
Cc1c(Cc2ccccc2)c(=O)oc2c(C)c(OCC(=O)N3CCC(C(=O)O)CC3)ccc12
O=C(Nc1ccccc1N1CCOCC1)C1CCN(S(=O)(=O)c2ccc(F)cc2)CC1
C/C(CC1(O)C(=O)Nc2ccccc21)=N\O (stereo not drawn)
COc1cccc(-c2ccc(-c3noc(-c4ccccc4F)n3)c(OC)n2)c1
O=C1OCCN1C(=O)[C@H]1[C@H](c2ccc(F)cc2)C(c2ccc(F)cc2)=NN1c1ccc(Br)cc1
O=C(O)CCCC[C@@H]1SC[C@@H]2NC(=O)N[C@@H]21
CCC(COC)NC(=O)CCc1nnc(Cc2cccc(C(F)(F)F)c2)o1 (stereo not drawn)
O=C(CN1CCC(NC(=O)c2ccc(Br)cc2)CC1)NCc1cccs1
OC1CCN(C(c2ccc3ncccc3c2)c2nnnn2C2CCCCC2)CC1 (stereo not drawn)
O=C1CCN(Cc2ccccc2)CCN1[C@H](CSc1ccccc1)Cc1ccccc1
CC(C)c1ccc(NC(=O)COc2nncc3ccccc23)cc1
